Measurements as given in ChEMBL document CHEMBL3988442, “University of Dundee, Small-Polar-MMV Screening Library” (2021).
For some assays here: Measured potencies and affinities stand elsewhere.

Experiments:
[1] = target: T1, Methionyl-tRNA synthetase, putative (Leishmania donovani (strain BPK282A1)) (UniProt E9BF75); test: Leishmania donovani Methionine tRNA synthetase (LdMetRS):v7. Dose response assay; type: functional; set-up: conc 80 nM, time 150 minutes
T1 sequence (whole entry): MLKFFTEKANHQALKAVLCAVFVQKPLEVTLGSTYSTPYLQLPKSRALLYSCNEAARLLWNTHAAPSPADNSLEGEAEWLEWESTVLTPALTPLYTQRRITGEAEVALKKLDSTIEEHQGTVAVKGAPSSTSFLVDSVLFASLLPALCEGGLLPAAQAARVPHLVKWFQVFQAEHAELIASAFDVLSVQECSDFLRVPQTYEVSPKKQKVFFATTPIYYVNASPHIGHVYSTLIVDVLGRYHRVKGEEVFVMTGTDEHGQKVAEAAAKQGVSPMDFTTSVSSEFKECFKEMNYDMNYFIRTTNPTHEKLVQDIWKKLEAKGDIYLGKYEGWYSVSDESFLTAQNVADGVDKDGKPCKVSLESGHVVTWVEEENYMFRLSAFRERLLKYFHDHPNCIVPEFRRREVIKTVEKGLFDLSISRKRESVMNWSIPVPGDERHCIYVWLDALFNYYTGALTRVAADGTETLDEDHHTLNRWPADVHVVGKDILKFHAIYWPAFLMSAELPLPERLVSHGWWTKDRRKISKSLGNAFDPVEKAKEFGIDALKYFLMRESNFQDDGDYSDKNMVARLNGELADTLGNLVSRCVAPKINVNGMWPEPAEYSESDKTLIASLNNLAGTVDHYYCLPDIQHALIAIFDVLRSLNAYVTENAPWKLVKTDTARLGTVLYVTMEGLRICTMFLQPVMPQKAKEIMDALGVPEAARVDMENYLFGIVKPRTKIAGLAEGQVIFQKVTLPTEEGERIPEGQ

[2] = target: Protein translocase subunit SecA (Escherichia coli (strain K12)) (UniProt P10408); test: Assay to Identify E. coli SecA ATPase Inhibitors; type: functional; set-up: scale not given: direction of the effect not stated beside the values; settings: 30 µM
Protein translocase subunit SecA (Escherichia coli (strain K12)), sequence (P10408 whole entry): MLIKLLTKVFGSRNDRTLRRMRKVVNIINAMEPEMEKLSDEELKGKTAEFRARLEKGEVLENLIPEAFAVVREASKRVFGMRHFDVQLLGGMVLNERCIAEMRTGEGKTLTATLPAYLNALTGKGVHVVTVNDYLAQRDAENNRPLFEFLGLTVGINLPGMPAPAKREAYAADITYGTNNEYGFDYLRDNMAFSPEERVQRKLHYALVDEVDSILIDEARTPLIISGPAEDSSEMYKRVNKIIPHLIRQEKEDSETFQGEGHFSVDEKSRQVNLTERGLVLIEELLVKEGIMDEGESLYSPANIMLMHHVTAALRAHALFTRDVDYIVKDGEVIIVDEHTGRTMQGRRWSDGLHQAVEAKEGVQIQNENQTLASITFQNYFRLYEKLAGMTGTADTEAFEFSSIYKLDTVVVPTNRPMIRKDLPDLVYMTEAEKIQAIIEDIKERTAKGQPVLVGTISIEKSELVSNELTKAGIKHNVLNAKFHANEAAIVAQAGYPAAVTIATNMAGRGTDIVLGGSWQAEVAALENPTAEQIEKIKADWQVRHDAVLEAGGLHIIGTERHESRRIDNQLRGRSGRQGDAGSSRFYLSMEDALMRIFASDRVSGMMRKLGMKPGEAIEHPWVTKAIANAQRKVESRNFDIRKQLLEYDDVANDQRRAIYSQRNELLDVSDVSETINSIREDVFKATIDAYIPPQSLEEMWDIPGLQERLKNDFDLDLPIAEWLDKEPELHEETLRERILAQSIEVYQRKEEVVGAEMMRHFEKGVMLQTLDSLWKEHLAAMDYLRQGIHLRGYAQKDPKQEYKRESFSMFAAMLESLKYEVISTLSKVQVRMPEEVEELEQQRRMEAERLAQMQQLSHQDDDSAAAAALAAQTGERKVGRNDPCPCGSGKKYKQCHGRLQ

[3] = target: T2, Ubiquitin-activating enzyme e1, putative (Leishmania donovani (strain BPK282A1)) (UniProt E9BSI1); test: Leishmania donovani Ubiquitin Activating Enzyme (LdE1); type: functional; set-up: scale not given: direction of the effect not stated beside the values; settings: 30 µM
T2 sequence (whole entry): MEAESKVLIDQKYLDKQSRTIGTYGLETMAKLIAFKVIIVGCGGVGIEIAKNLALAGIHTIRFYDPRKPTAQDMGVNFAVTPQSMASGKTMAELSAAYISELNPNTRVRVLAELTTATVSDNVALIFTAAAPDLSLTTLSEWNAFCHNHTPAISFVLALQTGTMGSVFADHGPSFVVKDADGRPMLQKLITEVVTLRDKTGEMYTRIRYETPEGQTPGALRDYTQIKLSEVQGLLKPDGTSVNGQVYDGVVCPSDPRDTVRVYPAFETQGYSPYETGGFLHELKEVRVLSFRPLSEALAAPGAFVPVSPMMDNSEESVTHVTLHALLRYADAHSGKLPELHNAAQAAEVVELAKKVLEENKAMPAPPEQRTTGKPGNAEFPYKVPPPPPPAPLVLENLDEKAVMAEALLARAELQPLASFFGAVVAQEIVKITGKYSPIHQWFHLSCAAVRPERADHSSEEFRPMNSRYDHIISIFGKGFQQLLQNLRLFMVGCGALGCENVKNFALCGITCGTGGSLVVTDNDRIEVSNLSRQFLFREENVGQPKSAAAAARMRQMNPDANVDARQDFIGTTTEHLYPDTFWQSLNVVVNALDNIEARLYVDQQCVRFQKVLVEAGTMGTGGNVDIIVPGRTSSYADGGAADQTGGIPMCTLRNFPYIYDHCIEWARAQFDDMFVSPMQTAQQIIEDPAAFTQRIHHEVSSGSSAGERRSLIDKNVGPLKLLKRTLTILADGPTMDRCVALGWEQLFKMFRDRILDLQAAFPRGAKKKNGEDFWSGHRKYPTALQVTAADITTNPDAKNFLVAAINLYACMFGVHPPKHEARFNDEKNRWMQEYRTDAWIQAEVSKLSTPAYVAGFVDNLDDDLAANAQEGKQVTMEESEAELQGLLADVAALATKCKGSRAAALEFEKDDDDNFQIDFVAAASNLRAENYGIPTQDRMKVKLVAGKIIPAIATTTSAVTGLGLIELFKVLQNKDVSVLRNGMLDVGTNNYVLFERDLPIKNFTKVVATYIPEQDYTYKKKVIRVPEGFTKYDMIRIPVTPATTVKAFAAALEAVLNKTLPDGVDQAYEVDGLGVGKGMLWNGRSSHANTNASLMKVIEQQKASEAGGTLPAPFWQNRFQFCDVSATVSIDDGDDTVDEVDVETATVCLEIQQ

[4] = target: Sialic acid-binding Ig-like lectin 9 (Homo sapiens) (UniProt Q9Y336); test: Hs-Siglec9 ALPHAscreen SOP 20170721; set-up: scale not given: direction of the effect not stated beside the values; settings: 10 µM
Sialic acid-binding Ig-like lectin 9 (Homo sapiens), sequence (Q9Y336 whole entry): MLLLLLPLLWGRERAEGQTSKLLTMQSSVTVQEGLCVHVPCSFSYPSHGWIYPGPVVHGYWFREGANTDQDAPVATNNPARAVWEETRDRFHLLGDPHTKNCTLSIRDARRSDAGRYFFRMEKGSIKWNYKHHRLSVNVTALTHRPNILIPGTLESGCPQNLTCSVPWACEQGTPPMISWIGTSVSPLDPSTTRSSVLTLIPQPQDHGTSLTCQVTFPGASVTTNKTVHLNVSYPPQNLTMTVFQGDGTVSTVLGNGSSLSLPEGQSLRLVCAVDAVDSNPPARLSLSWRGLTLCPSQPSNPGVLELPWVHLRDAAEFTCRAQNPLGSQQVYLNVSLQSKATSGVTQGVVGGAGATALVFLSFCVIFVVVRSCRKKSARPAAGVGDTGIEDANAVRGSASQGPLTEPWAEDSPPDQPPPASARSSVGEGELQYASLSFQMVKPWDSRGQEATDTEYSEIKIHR

Trypanosoma cruzi = test: Trypanosoma cruzi phosphomannomutase and mannose-1-phosphate guanylyltransferase assay; type: functional; set-up: scale not given: direction of the effect not stated beside the values; settings: 10 µM
[5] = target: T3, Arginase-2, mitochondrial (Homo sapiens) (UniProt P78540); test: in vitro enzyme assay to detect the production of urea directly proportional to the activity of Arginase II; type: functional; set-up: scale not given: in the data most compounds retested in dose-response had high values; settings: 33.3 µM
T3 sequence (whole entry): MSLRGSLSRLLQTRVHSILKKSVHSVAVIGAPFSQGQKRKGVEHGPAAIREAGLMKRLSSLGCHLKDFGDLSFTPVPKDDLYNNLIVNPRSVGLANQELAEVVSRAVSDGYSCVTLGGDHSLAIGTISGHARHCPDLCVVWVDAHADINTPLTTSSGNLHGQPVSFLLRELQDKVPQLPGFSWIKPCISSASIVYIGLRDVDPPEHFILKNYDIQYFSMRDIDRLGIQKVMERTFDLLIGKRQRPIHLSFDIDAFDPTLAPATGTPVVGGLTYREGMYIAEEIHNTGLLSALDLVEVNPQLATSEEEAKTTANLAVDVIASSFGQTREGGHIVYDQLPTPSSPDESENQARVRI

[6] = target: T4, Proteasome subunit beta (Trypanosoma cruzi) (UniProt O96673); test: Trypanosoma cruzi proteasome chymotrypsin-like activity (TcProtChymo) assay.; type: functional; set-up: scale not given: in the data most compounds retested in dose-response had high values; settings: 9.37 µM
T4 sequence (whole entry): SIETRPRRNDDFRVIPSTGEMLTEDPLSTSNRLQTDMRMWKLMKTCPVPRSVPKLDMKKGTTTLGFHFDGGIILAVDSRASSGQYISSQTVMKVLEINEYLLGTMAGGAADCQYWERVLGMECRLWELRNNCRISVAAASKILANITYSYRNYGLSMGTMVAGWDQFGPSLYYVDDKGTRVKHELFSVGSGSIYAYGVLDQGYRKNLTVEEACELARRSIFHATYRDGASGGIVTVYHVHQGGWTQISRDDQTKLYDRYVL

Homo sapiens = species on record: Homo sapiens; test: To identify inhibition of the IFN signalling (Jak-Stat) pathway via expression of an eGFP reporter gene under the control of an IFN-stimulated response element (ISRE) containing MxA promoter.; type: functional; set-up: scale not given: direction of the effect not stated beside the values; settings: 30 µM
[7] = target: T5, Tyrosyl-tRNA synthetase, putative (Trypanosoma cruzi (strain CL Brener)) (UniProt Q4DSP6); test: Trypanosoma cruzi tyrosyl tRNA synthetase (TcYRS) _High Tyrosine SOP; type: functional; set-up: scale not given: in the data most compounds retested in dose-response had high values; settings: 30 µM
T5 sequence (whole entry): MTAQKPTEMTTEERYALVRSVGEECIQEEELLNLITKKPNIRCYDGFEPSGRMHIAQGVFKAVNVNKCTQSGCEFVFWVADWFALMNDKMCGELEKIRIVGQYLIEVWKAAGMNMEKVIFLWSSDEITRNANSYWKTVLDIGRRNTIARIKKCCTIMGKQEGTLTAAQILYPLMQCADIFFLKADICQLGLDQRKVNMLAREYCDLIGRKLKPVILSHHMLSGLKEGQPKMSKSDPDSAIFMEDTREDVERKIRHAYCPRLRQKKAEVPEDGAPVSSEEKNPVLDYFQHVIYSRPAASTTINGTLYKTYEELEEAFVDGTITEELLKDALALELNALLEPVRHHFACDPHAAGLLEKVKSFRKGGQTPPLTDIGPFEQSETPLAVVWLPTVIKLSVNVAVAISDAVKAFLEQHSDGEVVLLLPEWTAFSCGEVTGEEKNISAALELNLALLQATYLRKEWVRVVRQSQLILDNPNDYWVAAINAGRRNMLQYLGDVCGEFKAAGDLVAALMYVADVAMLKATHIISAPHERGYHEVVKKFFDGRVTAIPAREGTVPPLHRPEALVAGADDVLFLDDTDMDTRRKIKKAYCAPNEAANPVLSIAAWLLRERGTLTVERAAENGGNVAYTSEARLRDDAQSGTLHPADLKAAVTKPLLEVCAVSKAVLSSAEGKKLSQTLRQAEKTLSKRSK

[8] = target: T5, Tyrosyl-tRNA synthetase, putative (Trypanosoma cruzi (strain CL Brener)); test: Trypanosoma cruzi tyrosyl tRNA synthetase (TcYRS) SOP; type: functional; set-up: scale not given: direction of the effect not stated beside the values; settings: 30 µM
[9] = target: Chromo domain-containing protein 1 (Saccharomyces cerevisiae (strain ATCC 204508 / S288c) (Baker's yeast)) (UniProt P32657); test: ScCHD-1 Enzyme Inhibition Assay; type: functional; set-up: scale not given: in the data most compounds retested in dose-response had high values; settings: 30 µM
Chromo domain-containing protein 1 (Saccharomyces cerevisiae (strain ATCC 204508 / S288c) (Baker's yeast)), sequence (P32657 whole entry, the tested form may be a part): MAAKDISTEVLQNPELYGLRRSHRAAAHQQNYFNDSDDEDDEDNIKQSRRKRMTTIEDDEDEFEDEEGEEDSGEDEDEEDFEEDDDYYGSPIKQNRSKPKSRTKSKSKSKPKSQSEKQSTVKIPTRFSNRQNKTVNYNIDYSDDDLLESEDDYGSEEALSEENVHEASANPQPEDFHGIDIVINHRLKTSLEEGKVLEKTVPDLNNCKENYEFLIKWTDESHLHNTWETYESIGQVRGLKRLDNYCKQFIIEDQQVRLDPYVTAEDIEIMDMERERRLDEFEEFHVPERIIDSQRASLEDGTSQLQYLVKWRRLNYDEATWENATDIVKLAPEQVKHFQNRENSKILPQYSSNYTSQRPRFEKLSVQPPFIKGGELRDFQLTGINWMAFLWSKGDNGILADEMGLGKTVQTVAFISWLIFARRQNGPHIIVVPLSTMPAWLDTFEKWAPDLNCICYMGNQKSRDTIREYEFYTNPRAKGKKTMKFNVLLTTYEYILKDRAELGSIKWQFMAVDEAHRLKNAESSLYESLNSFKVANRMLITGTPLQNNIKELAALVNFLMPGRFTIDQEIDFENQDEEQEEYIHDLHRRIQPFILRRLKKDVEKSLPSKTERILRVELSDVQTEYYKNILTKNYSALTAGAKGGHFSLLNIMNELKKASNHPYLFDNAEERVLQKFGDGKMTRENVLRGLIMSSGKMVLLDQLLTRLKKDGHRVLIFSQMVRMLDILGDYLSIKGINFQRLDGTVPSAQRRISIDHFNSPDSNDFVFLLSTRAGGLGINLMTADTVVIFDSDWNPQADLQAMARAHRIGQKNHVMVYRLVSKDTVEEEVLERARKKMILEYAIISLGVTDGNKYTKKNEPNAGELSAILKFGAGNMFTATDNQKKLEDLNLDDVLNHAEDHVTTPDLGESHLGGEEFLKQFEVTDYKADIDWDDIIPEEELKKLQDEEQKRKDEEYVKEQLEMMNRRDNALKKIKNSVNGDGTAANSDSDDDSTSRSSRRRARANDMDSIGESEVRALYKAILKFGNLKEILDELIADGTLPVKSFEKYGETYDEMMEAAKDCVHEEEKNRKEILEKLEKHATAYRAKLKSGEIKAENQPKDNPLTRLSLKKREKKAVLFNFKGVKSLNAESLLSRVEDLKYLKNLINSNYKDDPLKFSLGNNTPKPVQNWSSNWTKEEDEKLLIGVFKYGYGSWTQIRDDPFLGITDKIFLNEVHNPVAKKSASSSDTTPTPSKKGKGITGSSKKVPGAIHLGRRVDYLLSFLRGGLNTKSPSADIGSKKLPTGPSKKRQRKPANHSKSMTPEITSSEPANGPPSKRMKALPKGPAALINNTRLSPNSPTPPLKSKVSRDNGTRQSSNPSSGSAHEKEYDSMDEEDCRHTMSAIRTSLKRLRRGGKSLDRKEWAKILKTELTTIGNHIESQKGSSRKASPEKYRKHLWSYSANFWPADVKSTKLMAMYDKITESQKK

Compound O=C(NC1CC1)c1ccc2ccc(N3CCN(CC4CC4)CC3)n2c1 has a PXC50 ([1]; BOTTOM 0.467703885, HILLSLOPE 1.411799655, MAX_EFFECT 58.90736342, TOP 70.88537837) of 4.49, a PXC50 ([1]; BOTTOM 3.025092892, HILLSLOPE 1.100251625, MAX_EFFECT 63.9084507, TOP 101.8817942) of 4.18 and a PXC50 ([1]; BOTTOM 3.903834548, HILLSLOPE 2.10176548, MAX_EFFECT 63.76811594, TOP 66.05792102) of 4.72. The PXC50 ([1]; BOTTOM -3.956247574, HILLSLOPE 1.036561065, MAX_EFFECT 73.83512545, TOP 100.0) was 4.45, the PXC50 ([1]; BOTTOM -4.174046537, HILLSLOPE 0.97706716, MAX_EFFECT 63.03630363, TOP 100.0) was 4.22 and the Percent Effect [2] was 0.138%. It also gave a Percent Effect [3] of 9.09%, a Percent Effect [4] of 0.503% and a Percent Effect (Trypanosoma cruzi) of 7.69%. It also gave a Percent Effect [5] of -1.37%, a Percent Effect [6] of 9.19% and a Percent Effect (Homo sapiens) of -15.1%. For the same compound, the Percent Effect [7] was 45.4%, the Percent Effect [8] was 22.5% and the Percent Effect [9] was -3.97%.

Compound CCc1ccc(-c2cc(C(F)(F)F)nc(N3CCC(N)CC3)n2)cc1 has a PXC50 ([1]; BOTTOM 0.706388919, HILLSLOPE 2.15610203, MAX_EFFECT 103.8387716, TOP 100.0) of 4.56, a PXC50 ([1]; BOTTOM 1.827311561, HILLSLOPE 2.684909792, MAX_EFFECT 98.40510367, TOP 100.0) of 4.35 and a PXC50 ([1]; BOTTOM 4.066049008, HILLSLOPE 2.434171465, MAX_EFFECT 89.60138648, TOP 100.0) of 4.34. For the same compound, the PXC50 ([1]; BOTTOM 4.927859372, HILLSLOPE 1.513560957, MAX_EFFECT 87.5, TOP 100.0) was 4.46 and the PXC50 ([1]; BOTTOM -3.243969643, HILLSLOPE 5.145586142, MAX_EFFECT 85.90604027, TOP 95.73252463) was 4.19.

In the case of NC[C@H]1CC[C@H](C(NC(=O)c2cccc(F)c2)c2ccccn2)CC1 (stereo not given in full), the PXC50 ([1]; MAX_EFFECT 33.33333333) is reported as under 4, the PXC50 ([1]; MAX_EFFECT 43.95393474) is reported as under 4 and the PXC50 ([1]; MAX_EFFECT 49.10394265) is reported as under 4. For the same compound, the PXC50 ([1]; MAX_EFFECT 49.8349835) was under 4, the PXC50 ([1]; MAX_EFFECT 55.07246377) was under 4 and the Percent Effect [2] was 0.535%. The Percent Effect [3] was 12%, the Percent Effect [4] was -8.09% and the Percent Effect (Trypanosoma cruzi) was 6.51%. It also gave a Percent Effect [5] of -0.443%, a Percent Effect [6] of 9.36% and a Percent Effect (Homo sapiens) of 8.62%. The Percent Effect [7] was 31.8%, the Percent Effect [8] was 45% and the Percent Effect [9] was -26.3%.
